In all, about 110,000 compounds were measured (“z-score”: median about -0.1, highest 2% from about 2 on). What follows is part of a selection rich in the highest values, with near analogues and random picks from the rest. Activity calls are given as the source filed them.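 How the source made its calls: active means z-score in the third read window above 3 or below -3; inactive means the rest.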
Molecular target: Metabotropic glutamate receptor 8 (Rattus norvegicus) (UniProt P70579)
Experiment: rat mGluR8 modulators via GIRK flux, primary screen, cell-based, thallium flux, HTS (AID 488969)
Conditions: HEK293 rat mGluR8, GIRK (G protein-gated inwardly rectifying potassium channel) thallium flux, FluoZin2; at 10 µM; stronger effect = higher value; submaximal glutamate (EC20) added with thallium

Metabotropic glutamate receptor 8 (Rattus norvegicus), sequence (P70579 whole entry, looked up): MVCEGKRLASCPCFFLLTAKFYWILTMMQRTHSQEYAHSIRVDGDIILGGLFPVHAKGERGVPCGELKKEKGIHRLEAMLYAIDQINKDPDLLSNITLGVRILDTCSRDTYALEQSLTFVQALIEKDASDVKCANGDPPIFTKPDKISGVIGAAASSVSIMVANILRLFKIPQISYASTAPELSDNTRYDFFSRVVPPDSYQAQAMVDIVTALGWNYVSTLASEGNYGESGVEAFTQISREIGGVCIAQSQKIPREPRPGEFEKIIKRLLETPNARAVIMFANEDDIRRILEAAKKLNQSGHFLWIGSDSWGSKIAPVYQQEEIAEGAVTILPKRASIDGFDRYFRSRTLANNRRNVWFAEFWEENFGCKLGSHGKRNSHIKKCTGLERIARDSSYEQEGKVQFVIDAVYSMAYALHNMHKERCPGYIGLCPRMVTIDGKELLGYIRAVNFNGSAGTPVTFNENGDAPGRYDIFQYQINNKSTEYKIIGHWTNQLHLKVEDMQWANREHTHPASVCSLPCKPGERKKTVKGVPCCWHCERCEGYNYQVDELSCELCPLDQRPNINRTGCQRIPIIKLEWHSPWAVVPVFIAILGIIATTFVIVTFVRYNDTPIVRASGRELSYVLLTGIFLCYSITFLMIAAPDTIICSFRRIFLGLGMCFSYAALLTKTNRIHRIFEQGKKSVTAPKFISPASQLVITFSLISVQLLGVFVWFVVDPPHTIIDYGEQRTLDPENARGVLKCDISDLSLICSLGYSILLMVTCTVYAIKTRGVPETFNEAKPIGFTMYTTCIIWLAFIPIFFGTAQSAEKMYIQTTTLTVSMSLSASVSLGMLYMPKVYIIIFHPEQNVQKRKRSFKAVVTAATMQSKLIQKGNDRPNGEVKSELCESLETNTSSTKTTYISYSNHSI

SMILES	z-score
CCOC(=O)c1[nH]cnc1C(=O)NC1CCCCC1	-0.225
Cc1cccc(N(C)C(=O)c2coc(=O)c3ccccc23)c1	-0.042
C#CCn1cc(/C=N/NC(=O)c2cc3ccccc3o2)c2ccccc21	-0.24
Cc1ccc(S(=O)(=O)N2CCN(C)CC2)cc1-c1nnc2c3ccccc3c(C)nn12	9.27 (active)
S=c1[nH]nc(-c2ccncc2)n1/N=C/c1ccccc1	-0.00784
C/C(N)=C(/C#N)C(=O)CSc1nnc(COc2ccccc2Cl)o1	0.832
COCc1nnc(NC(=O)c2ccc(S(=O)(=O)N3CCCCCC3)cc2)o1	-0.164
Cc1ccc(C)n1NC(=O)c1ccc(Cl)cc1Cl	0.557
CCN1C(=O)/C(=C/c2ccc(N3CCCC3)cc2)NC1=S	1.3
CCC(=O)NC(=S)Nc1ccccc1C(F)(F)F	0.0622
O=C(O)Cc1csc(Nc2cccc(Cl)c2)n1	0.819
Cc1ccccc1NC(=O)C1C2CCCC1C2c1ccccc1 (stereo not drawn)	0.216
Cc1cccc(-n2c(SCc3cc(=O)n4ccsc4n3)nc3ccccc3c2=O)c1	-0.276
O=C(COc1ccc(S(=O)(=O)N2CCOCC2)cc1)Nc1ccccc1C(F)(F)F	1.25
CC(C)OC(=O)C1C2C=CC3(CN(Cc4cccs4)C(=O)C13)O2 (stereo not drawn)	0.0334
Cc1ccccc1Nc1nc2nonc2nc1N1CCOCC1	6.03 (active)
CCNC(=S)N/N=C/c1cc(C)ccc1C	2.43
CCOC(=O)c1cnc(SC)nc1N	-0.0813
c1ccc(OCCSc2nc3ccccc3[nH]2)cc1	2.69
COc1cccc(-n2c(=O)[nH]cc(C(=O)Nc3ccc(NC(C)=O)cc3)c2=O)c1	-0.503
CCN(CC)c1ncnc2c1cnn2C	-0.228
CCOC(=O)Cc1csc(NC(=S)NC(=O)c2ccccc2C)n1	9.08 (active)
O=C1c2cccc3c(N4CCCCC4)ccc(c23)C(=O)N1CCO	-0.897

SMILES	z-score
COc1cccc(C2c3c(oc4ccc(F)cc4c3=O)C(=O)N2CCN2CCOCC2)c1OC (stereo not drawn)	-0.574
CCOC(=O)C1CCN(c2c(Nc3ccc4c(c3)OCCO4)c(=O)c2=O)CC1	-0.277
Cc1cc(C)nc(SC2CCOC2=O)n1 (stereo not drawn)	-0.0163
CN(C)C(C)(C)C#CCCCCC#CC(C)(C)N(C)C	-0.195
Cc1cccc(C(=O)N2c3ccccc3C(=O)OC2c2ccc3c(c2)OCO3)c1 (stereo not drawn)	-0.842
COc1ccc(OC)c(N(CC(=O)Nc2ccc3c(c2)OCO3)S(=O)(=O)c2ccccc2)c1	-0.348
Clc1ccc(C(c2nnnn2C2CCCC2)N2CCSCC2)cc1 (stereo not drawn)	-0.998
O=C(CN1CCN(C(c2ccccc2)c2ccccc2)CC1)N1CCOCC1	-0.28
COc1ccc(NC(=S)N/N=C2/CCCc3c(C)cc(C)cc32)cc1	0.0188
COc1cc2cnc(Cl)nc2cc1OC	-0.182
Cc1ccc2nc(SCC(=O)NC3CCCc4ccccc43)[nH]c2c1 (stereo not drawn)	0.164
Cc1[nH]n(-c2ccc(Cl)cc2)c(=O)c1C=NC12CN3CN(CN(C3)C1)C2	-0.111
COc1ccc(OC)c(C2C(C(N)=O)=C(C)Nc3nc(-c4cccc(Cl)c4)nn32)c1 (stereo not drawn)	1.16
CN(C)c1ccc(C2C3C(=O)NC(=O)C3ON2c2ccc(Cl)cc2)cc1 (stereo not drawn)	2.58
Cc1nn(Cc2c(F)c(F)c(F)c(F)c2F)c(C)c1NC(=O)c1ccc(COc2ccccc2Cl)o1	-0.506
CC1=CC(C)(C)n2c(O)c(N=NC(N)=S)c3cc(C)cc1c32	1.04
CCC1(C)CC(c2csc(N)n2)CCO1 (stereo not drawn)	2.98
C/C(CC(=O)NC(C)C)=N\NC(=O)COc1cc(C)c(Br)cc1Br	6.24 (active)
CCOC(=O)N1CCN(C(=O)CN(c2cc(C(F)(F)F)ccc2Cl)S(C)(=O)=O)CC1	0.421
Cc1cc(=O)[nH]c(SCC(=O)N2CCCc3ccccc32)n1	0.265
O=c1c2c(-c3cccs3)csc2ncn1-c1ccccc1	-0.0624
CCOC(=O)COc1ccc(S(=O)(=O)Nc2cccc(SC)c2)cc1	-0.28
COc1ccc2c(c1)c1ncn(CCN3CCNCC3)c(=O)c1n2C	-0.141

SMILES	z-score
O=C(Nc1nc2c(s1)CCCC2)c1cccs1	0.315
O=C(NC1CCCCC1)C(c1ccccc1)N(Cc1ccco1)C(=O)Cn1cnc2ccccc21 (stereo not drawn)	-1.29
COC(=O)c1ccccc1NC(=O)c1cn(-c2ccc(C)c(C)c2)c(=O)c2ccccc12	0.0214
O=C(CCn1c(=O)sc2ccccc21)Nc1ccon1	-0.246
Cc1nc2ccc(NC(=O)c3ccc(S(=O)(=O)N4CCOCC4)cc3)cc2s1	-0.182
COc1ccc(OC)c(NC(=O)Nc2ccc(Cl)cc2)c1	0.245
CCC(C)N(C)Cc1cccc(C2(O)CCN(S(=O)(=O)c3ccc(F)cc3)CC2)c1 (stereo not drawn)	-0.276
COc1ccc(O)c(/C=N\NC(=O)CCn2nnc3ccccc32)c1	-0.125
COc1ccc(C2/C(=C(\O)c3ccc(OC)c(Cl)c3)C(=O)C(=O)N2CCN(C)C)cc1 (stereo not drawn)	-0.505
CCOc1ccccc1C(=O)N(Cc1ccccc1)Cc1cc2cc3c(cc2[nH]c1=O)OCCO3	0.283
CCOC(=O)c1cn2nc(-c3ccc(OCC)cc3)cc2nc1C1CCN(C(=O)OC(C)(C)C)CC1	-0.13
CCCCOC(=O)Nc1ccc(C(N)=O)cc1	0.507
CCOC(=O)c1ccc(-n2c(C)ccc2C)cc1	-0.201
CCN(CC)CCn1c(NC(=O)c2ccc(Cl)cc2)nc2ccccc21	4.18 (active)
COc1cccc(NC(=O)Cn2cc3c(n2)CCCCC3)c1	2.89
O=C(CSCC(=O)N1CCCCC1)Nc1nc(-c2ccc(Cl)s2)cs1	2.68
COc1ccc2c(-c3ccccc3)cc(SCC(=O)N(C)C3CCS(=O)(=O)C3)nc2c1 (stereo not drawn)	2.36
O=C(NCc1ccc(F)cc1)c1cnc2n(c1=O)CCS2	2.18
CC1CC(=S)Nc2ccccc2N1Cc1ccccc1 (stereo not drawn)	1.32
Cc1ccc(-c2csc3ncnc(-n4nnc5ccccc54)c23)cc1C	-0.0158
Cc1cc([N+](=O)[O-])c(C(C)(C)C)cc1N	1.32
O=C(c1ccccc1)N1CCCc2ccccc21	3.33 (active)
